Compound activity from PubChem BioAssay.
Only some compounds are listed: those with a hit (about 4.7% of all), similar ones and a draw of the others.
D1 ag = human D1 receptor agonism. P21728. HEK293 T-REx D1 cells, calcium flux, agonist mode. activation, % at 2 µM. 360,000 tested, 1% active; note: 0% is about no effect
Target sequence (P21728 whole entry, looked up): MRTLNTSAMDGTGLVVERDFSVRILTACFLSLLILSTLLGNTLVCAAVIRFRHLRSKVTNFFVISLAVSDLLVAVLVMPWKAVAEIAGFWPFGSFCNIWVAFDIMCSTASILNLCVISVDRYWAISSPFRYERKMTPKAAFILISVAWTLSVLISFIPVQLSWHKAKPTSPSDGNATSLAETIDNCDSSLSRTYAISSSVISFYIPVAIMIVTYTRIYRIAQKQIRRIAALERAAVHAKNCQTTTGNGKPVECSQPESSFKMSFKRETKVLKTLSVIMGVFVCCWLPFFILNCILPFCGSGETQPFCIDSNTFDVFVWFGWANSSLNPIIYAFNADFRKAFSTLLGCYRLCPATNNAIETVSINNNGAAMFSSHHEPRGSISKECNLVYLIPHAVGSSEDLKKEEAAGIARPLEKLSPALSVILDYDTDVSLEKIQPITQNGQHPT
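Tetracycline-induced HEK293 TREx D1 cells, force-coupled to calcium signalling, were dye-loaded with a no-wash calcium kit. Compound was pin-added after a 10 s baseline. Fluorescence was read kinetically at 1 cycle/s for 180 s, with calcium rises flagged as agonism.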
D1 antagonist = antagonists of human D1 dopamine receptor. activity change, negative = inhibition, % at 10 µM. 360,000 tested, 3.2% active. P21728. HEK293 TREx D1 cells, calcium flux, dopamine EC80; active compounds read low; in the data active = activity change below about -30%; note: % is set by controls: 0 for no effect and ±100 for the full control effect
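Kinetic fluorescence of a calcium dye serves as the read-out. D1-expressing Hek293 Trex cells, induced overnight at 30 C, are exposed to compound for 180 s before an EC80 dopamine addition, then read 180 s further.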
D1 potentiator = human D1 dopamine receptor positive modulation; 360,000 tested, 0.036% active; P21728; AID 504651; HEK293 TREx D1 cells, calcium flux, dopamine EC20 potentiation; potentiation, % at 10 µM; in the data active = potentiation above about 30%; note: 0% is about no effect
TRHR ag = TRH receptor (human) agonism; activation, % at 2 µM; 360,000 tested, 0.18% active; AID 493084; P34981; TRHR cells, calcium flux fluo-8, FDSS agonist mode; note: 0% is about no effect
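Read-out: compound-evoked intracellular calcium rise in TRHR cells, fluo-8 dye, kinetic FDSS fluorescence at 1 s/cycle following a 10-cycle baseline. Cells cultured overnight before dye loading (30 min–1.5 h, RT).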
TRHR PAM = allosterically enhances the human TRH receptor; P34981; TRHR cells, fluo-8 calcium fluorescence, EC20 TRH enhancement; enhancement, % at 2 µM; 360,000 tested, 0.66% active; AID 493056; in the data active = enhancement above about 30%; note: 0% is about no effect
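TRHR-expressing cells loaded with fluo-8 calcium dye were read kinetically (ex 480/em 530) during compound addition, then stimulated with an EC20 of TRH (10 nM final). Enhancement of the Gq-mediated intracellular calcium response was scored.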
* hit, by the source's call; x = no result given; ! = not active in a repeat. Cut-off read from the data, not from the text of the source, unless noted: active = activation above about 30%; inactive = the rest.

SMILES	D1 ag	D1 antagonist	D1 potentiator	TRHR ag	TRHR PAM
Cc1ccc(CNc2nc3ccccc3n3cnnc23)cc1	-0.8	-37.2*!	-4.1	-0.3	-0.5
Cc1onc(-c2ccccc2)c1C(=O)N1CCCC1	2.8	-37.1*	-9.6	-0.5	-6.3
Cc1ccc(-c2nc(S(=O)(=O)c3ccc(C)cc3)c(SCC(=O)c3ccccc3)o2)cc1	8.1	1.7	-0.6	1.0	-9.7
O=C(Oc1ccc2cc(Br)ccc2c1)N1CCCCCC1	40.6*	-7.1	-1.2	1.2	2.3
COCC1CCCCN1C(=O)c1cc(COc2ccc3ncccc3c2)on1 (stereo not given)	11.7	-26.8	-1.4	1.2	-0.3
COc1ccc(NC(=O)Cn2c(=O)oc3cc(S(=O)(=O)N4CCCCC4C)ccc32)cc1 (stereo not given)	1.0	-20.9	-2.9	0.0	0.4
COC(=O)C1=C(C)N(C)C(=O)/C1=C\c1cccs1	-0.1	-8.1	-7.6	0.1	-7.0
O=C(CSCc1cc(=O)n2ccsc2n1)Nc1ccccc1	0.0	0.2	4.3	0.6	13.4
COc1cc(CCC(=O)OCC(=O)c2ccc[nH]2)cc(OC)c1OC	6.5	-41.9*	x	0.4	4.9
COc1cc(OC)cc(C(=O)NCC(=O)NCCN2C(=O)S/C(=C\c3ccccc3Cl)C2=O)c1	2.0	3.7	-1.7	0.0	4.7
COc1ccc(OC)c(NS(=O)(=O)c2ccc(N3CCCC3=O)cc2)c1	5.0	-8.6	-7.7	-0.5	33.9*
COc1ccc(OCCSc2ccc(S(=O)(=O)N3CCCC3)cn2)cc1	22.2	0.0	x	1.1	-0.7
CCOc1ccc(-n2c(SCc3ccc(C(=O)OC)o3)nc3c([nH]c4ccccc43)c2=O)cc1	0.0	5.2	-2.2	0.7	3.5
Cc1ccc(NC(=O)c2c(C)nn(-c3ccccc3)c2-n2cccc2)c(Cl)c1	4.4	-32.9*	-2.9	2.0	1.8
COc1ccc(C(CNc2ccc(C(F)(F)F)cn2)N(C)C)cc1OC (stereo not given)	4.7	18.7	-1.0	1.8	0.9
Fc1ccccc1-c1nc(NC2CCCC2)c2ccccc2n1	25.5	4.8	-13.6	-1.0	7.7
NC(=O)C1CCN(S(=O)(=O)c2cc3c(cc2Cl)NC(=O)CO3)CC1	0.5	-1.9	2.8	0.5	2.9
C/C(=N\NC(=O)c1nnn(-c2nonc2N)c1-c1cccs1)c1ccc(C)cc1	87.0*	22.7	4.2	10.2	14.5
CCN1CCN(c2ccc(S(=O)(=O)N3CCCCC3)cc2NC(=O)COc2ccc(Cl)cc2)CC1	0.3	-43.0*	-5.3	-0.1	7.4
CCOC(=O)Cc1csc(NC(=O)c2ccc3ncsc3c2)n1	1.9	-17.8	-4.1	-0.4	10.8
CCOc1ccccc1CNC(=O)c1ccc(Sc2ccc(Cl)cc2)c(NC(C)=O)c1	3.4	-38.5*	-3.1	-0.2	1.4
COC(=O)c1ccc(Cl)c(-c2ccc(/C=N/NC(=O)Nc3ccccc3)o2)c1	1.4	0.6	-8.4	0.2	31.0*
COC(=O)c1scc(C)c1NC(=O)c1ccccc1F	0.7	-37.1*	-3.5	-1.6	17.9
O=C(Nc1ccccc1N1CCCC1)c1cc(Cl)ccc1Cl	-0.4	-5.1	-4.8	-0.4	-7.7
CCOc1ccc2nc(Cl)c(C3CC(c4ccc(C)cc4)=NN3C(=O)CCC(=O)O)cc2c1 (stereo not given)	-1.2	5.4	3.0	-0.3	-0.8
SMILES	D1 ag	D1 antagonist	D1 potentiator	TRHR ag	TRHR PAM
CCOC(=O)C1=C(c2ccccc2)NC(=O)NC1c1ccsc1 (stereo not given)	1.3	-1.1	-2.4	0.1	-2.2
CCOc1ccc2oc(C(=O)NNC(=O)c3csc(N4CCOCC4)n3)c(C)c2c1	1.7	-38.4*	-16.8	-1.1	-0.9
CC1CCN(S(=O)(=O)c2ccc3c(c2)oc(=O)n3CC(=O)NCc2ccc(F)cc2)CC1	87.3*	-56.7*	0.8	7.2	-0.1
O=C(COC(=O)C1CCN(c2ccc(C(F)(F)F)cn2)CC1)Nc1ncc(Cl)cc1Cl	9.6	-19.1	-6.2	-0.2	-5.1
O=C(Cn1c(=O)n(Cc2ccccc2)c(=O)c2sc3ccccc3c21)Nc1ccccc1	2.4	4.3	0.7	1.0	-9.8
CS(=O)(=O)c1ncc(Cl)c(C(=O)N(Cc2ccc(Cl)cc2)Cc2ccco2)n1	0.5	-63.1*	-3.3	4.3	-15.7
CCOc1cc(CNCC(C)C)c(Cl)cc1OCC(=O)Nc1ccccc1	-1.2	x	2.4	-0.4	2.1
CCCOc1ccc(NC(=O)c2c(-c3ccccc3)noc2C)cc1	3.3	-7.4	-1.4	-0.4	10.6
Cc1ccc(NC(=O)COC(=O)C(NS(=O)(=O)c2ccc(Cl)cc2)C(C)O)cc1 (stereo not given)	7.3	-26.9	-3.4	1.7	1.9
C(#Cc1ccc(C#CCN2CCCC2)cc1)CN1CCCC1	8.5	-32.3*	-4.2	1.0	-14.3
Clc1ccc(CCNc2nc3cc(Cl)c(Cl)cc3n3cnnc23)cc1	-0.3	6.1	2.9	0.5	15.1
Cn1c(N)c(C(=O)COC(=O)/C=C/c2ccc(F)cc2)c(=O)n(C)c1=O	8.9	-4.6	1.0	0.4	0.7
CCN(CC)C(=O)c1ccc(-c2nnc(Nc3ccc(O)cc3)c3ccccc23)cc1	0.2	-2.8	43.1*	-0.3	3.5
CS(=O)(=O)Nc1nnc(SCC(=O)Nc2cccc([N+](=O)[O-])c2)s1	1.8	-78.6*	-3.8	-1.0	1.0
CC(=O)Nc1nc(C2COc3ccccc3O2)cs1 (stereo not given)	3.3	-16.2	-1.7	-0.4	-2.3
CCn1cc(Cl)c(C(=O)Nc2ccc3c(c2)OCCO3)n1	2.3	1.9	-2.4	-0.1	37.5*
COc1cc(/C=C2/NC(=O)N(Cc3ccccc3F)C2=O)cc(OC)c1O	2.9	-37.7*	-6.3	6.7	1.2
CCOc1cc(S(=O)(=O)NCCc2c(C)[nH]c3ccc(C)cc23)ccc1Br	-0.4	0.4	-4.7	1.6	-7.1
COc1ccc(C2NC(=O)c3ccccc3N2)cc1OC (stereo not given)	2.4	-8.2	2.6	2.1	21.7
Cc1cc(C(=O)CN2C(=O)NC(c3ccccc3)(c3ccccc3)C2=O)c(C)n1Cc1ccco1	22.7	-4.2	-3.0	-0.7	1.1
Cc1sc2ncnc(NC3CCN(Cc4ccccc4)CC3)c2c1C	7.9	-53.1*	-16.5	0.0	0.1
O=C(Nc1ccc2c(c1)CCCN2C(=O)c1cccs1)c1c(F)cccc1Cl	1.2	-44.1*	-9.0	0.3	5.7
COc1ccc(S(=O)(=O)Nc2cc3c4c(c2)C(C)C(=O)N4CCC3)cc1OC (stereo not given)	0.9	-13.4	0.7	0.3	0.2
Cc1cc(C)n2nc(SCC(=O)NC(=O)c3ccccc3Cl)nc2n1	4.3	-0.6	x	-0.1	-0.8
N#Cc1cc2cc3c(cc2nc1SCC(=O)OC1CCCCC1)OCO3	9.1	-31.6*	5.7	2.2	-2.3
